These results are taken from PubChem BioAssay (NCATS).

Inconclusive results are not listed. Calls of active or inactive are those of the source. The call rests on the fitted dose curve; in most records, active means well fitted curve in the direction sought with a large enough effect; inconclusive means small, poorly fitted or top-dose-only effect, or another doubt; inactive means no such curve, though single readings can be large; an effect the other way counts as inactive or inconclusive.
Potency means the concentration at half of the fitted maximal effect.

The first assay is described as follows: qHTS of pediatric cancer cell lines to identify multiple opportunities for drug repurposing: Confirmatory screen for control Hh wild type fibroblast cells (AID 1347121). Further: nearly all actives have a fitted effect of over 70% in size.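 On activity, negative = cytotoxic: plate controls were DMSO for no effect and bortezomib for full effect.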 The note with it: viability qHTS; series mostly up to 45.9 µM; activity, negative = cytotoxic: at the top concentration. Summed up:
(§1)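 Viability after 48 h compound treatment at 37C, 500-1,000 cells/well, read as ATP luminescence with CellTiter-Glo. Primary screens used 11-point (MIPE, 0.78 nM-46 µM) or 8-point (NPC, 0.59 nM-46 µM) final concentrations; follow-up screens used 11-point dilutions.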
Regarding `COc1cc2cc(c1Cl)N(C)C(=O)C[C@H](OC(=O)C(C)C)[C@]1(C)O[C@H]1[C@H](C)[C@@H]1C[C@@](O)(NC(=O)O1)[C@H](OC)C=CC=C(C)C2`, the “activity, negative = cytotoxic” value was -5.57% (inactive). The same measure, in the same setting: next, `CC(C)(C)C(O)C(Oc1ccc(Cl)cc1)n1cncn1` (stereo unspecified): -0.256% [at 95.5 µM] (inactive); `O=[N+]([O-])c1c(Cl)c(Cl)cc(Cl)c1Cl`: 5.83% [at 95.5 µM] (inactive); `COc1ccc2c(c1)CN(C)CC2c1ccc(Cl)c(Cl)c1` (stereo unspecified): -1.54% (inactive).

As for `CC[C@@H]1[C@@H](C)O[C@@](O)([C@@H](C)[C@H](O)[C@H](C)[C@H]2OC(=O)C=CC=C[C@@H](C)[C@@H]([C@@H](C)[C@@H](O)[C@H](C)[C@@]3(O)C[C@H](O[C@H]4C[C@H](O)[C@H](O)[C@H](C)O4)[C@H](CC)[C@@H](C)O3)OC(=O)C=CC=C[C@@H]2C)C[C@H]1O[C@H]1C[C@H](O)[C@H](O)[C@H](C)O1`, the “activity, negative = cytotoxic” value was 7.36% (inactive).

On to `Cc1[nH]nc2ccc(-c3cncc(OC[C@@H](N)Cc4c[nH]c5ccccc45)c3)cc12`, for which the Potency was 18500 nM (active).

In the case of `C[C@@H]1CC[C@@]2(OC1)O[C@H]1C[C@H]3[C@@H]4CC=C5C[C@@H](O[C@@H]6O[C@H](CO)[C@@H](O[C@@H]7O[C@@H](C)[C@H](O)[C@@H](O)[C@@H]7O)[C@H](O)[C@@H]6O[C@@H]6O[C@@H](C)[C@H](O)[C@@H](O)[C@@H]6O)CC[C@]5(C)[C@@H]4CC[C@]3(C)[C@@H]1[C@H]2C`, the Potency is 13100 nM (active). The same measure, in the same setting: under `CC1=C(O)C(=O)C=C2C1=CC=C1[C@@]2(C)CC[C@@]2(C)[C@@H]3C[C@](C)(C(=O)O)CC[C@]3(C)CC[C@]12C` stands 4140 nM (active); under `CC(C)(O)C=CC(=O)[C@](C)(O)[C@H]1[C@H](O)C[C@]2(C)[C@@H]3CC=C4[C@@H](C=C(O)C(=O)C4(C)C)[C@]3(C)C(=O)C[C@@]12C`, 2610 nM (active); under `CC(=O)[O][Hg][c]1ccccc1`, 13100 nM (active). The same measure, in the same setting: next, `O=c1[nH]c2ccc(Cl)cc2c(N[C@@H]2CN3CCC2CC3)c1-c1nc2ccccc2[nH]1`: 18500 nM (active). On to `CC(C)[C@]12O[C@@H]1[C@@H]1O[C@]13[C@]1(O[C@H]1C[C@@H]1C4=C(CC[C@@]13C)C(=O)OC4)[C@H]2O`, for which the “activity, negative = cytotoxic” value is -9.79% (inactive). On the same count and under the same terms, next, `Cc1ccccc1-n1c(Cn2ncc3c(N)ncnc32)nc2cccc(C)c2c1=O`: -6.65% (inactive). Same read-out and setting: next, `Cc1ccccc1-n1c(Cn2cnc3c(N)ncnc32)nc2cccc(C)c2c1=O`: -9.26% (inactive). For the compound `O=C(N[C@H]1CN2CCC1CC2)c1ccc(Cl)cc1`, the “activity, negative = cytotoxic” value is 2.85% (inactive). On the same count and under the same terms, next, `CC(C)N[C@@H]1CCn2c(=O)[nH]c3cccc(c32)[C@@H]1O`: 4.53% (inactive); `O=C(O)CCCOc1ccc(Cl)cc1Cl`: 4.09% [at 95.5 µM] (inactive).

A short description of a further assay: qHTS of pediatric cancer cell lines to identify multiple opportunities for drug repurposing: Confirmatory screen for Rh41 cells (AID 1347123).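 Further: 48 h compound exposure; nearly all actives have a fitted effect of over 60% in size.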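 On activity change, negative = cytotoxic: plate controls were DMSO for no effect and bortezomib for full effect.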 The settings on record: Rh41 rhabdomyosarcoma cells, viability/cytotoxicity qHTS; series mostly up to 45.9 µM; activity change, negative = cytotoxic: at the top concentration. In short, it runs like this:
as §1
A general note: qHTS replaces the single test concentration by a dilution series.
For the compound `CC(C)(C)C(O)C(Oc1ccc(Cl)cc1)n1cncn1` (stereo unspecified), the “activity change, negative = cytotoxic” value was 8.53% [at 97.2 µM] (inactive).

For `CC[C@@]1(O)C(=O)OCc2c1cc1n(c2=O)Cc2cc3ccccc3nc2-1`, the Potency was 369 nM (active). Turning to `O=[N+]([O-])c1c(Cl)c(Cl)cc(Cl)c1Cl`, the “activity change, negative = cytotoxic” value was 1.57% [at 97.2 µM] (inactive). Take `COc1ccc2c(c1)CN(C)CC2c1ccc(Cl)c(Cl)c1` (stereo unspecified): the Potency is 18500 nM (active). Same read-out and setting: next, `C[C@@H]1O[C@@H](O[C@@H]2C=C3CC[C@@H]4[C@@H](CC[C@]5(C)[C@H](c6ccc(=O)oc6)CC[C@@]45O)[C@@]3(C)CC2)[C@H](O)[C@H](O)[C@H]1O`: 16.5 nM (active); `C=CCON=C(C[C@H]1O[C@@H]2O[C@]3(C)CC[C@@H]4[C@H](C)CC[C@@H]([C@H]1C)[C@@]24OO3)[C@H]1O[C@@H]2O[C@]3(C)CC[C@H]4[C@H](C)CC[C@@H]([C@@H]1C)[C@@]24OO3`: 52.2 nM (active).

Turning to `CC1=C(O)C(=O)C=C2C1=CC=C1[C@@]2(C)CC[C@@]2(C)[C@@H]3C[C@](C)(C(=O)O)CC[C@]3(C)CC[C@]12C`, the Potency was 1470 nM (active). On to `CC(C)(O)C=CC(=O)[C@](C)(O)[C@H]1[C@H](O)C[C@]2(C)[C@@H]3CC=C4[C@@H](C=C(O)C(=O)C4(C)C)[C@]3(C)C(=O)C[C@@]12C`, for which the Potency is 208 nM (active).

Take `O=c1[nH]c2ccc(Cl)cc2c(N[C@@H]2CN3CCC2CC3)c1-c1nc2ccccc2[nH]1`: the Potency is 3690 nM (active).

`CC(C)[C@]12O[C@@H]1[C@@H]1O[C@]13[C@]1(O[C@H]1C[C@@H]1C4=C(CC[C@@]13C)C(=O)OC4)[C@H]2O`: the Potency is 26.1 nM (active).

For the compound `Cc1ccccc1-n1c(Cn2ncc3c(N)ncnc32)nc2cccc(C)c2c1=O`, the “activity change, negative = cytotoxic” value is 16.1% (inactive). On the same count and under the same terms, next, `Cc1ccccc1-n1c(Cn2cnc3c(N)ncnc32)nc2cccc(C)c2c1=O`: -0.155% (inactive); `CC(C)N[C@@H]1CCn2c(=O)[nH]c3cccc(c32)[C@@H]1O`: 0% (inactive).

`C[C@H]1CCCC=CC2C[C@H](O)C[C@@H]2[C@H](O)C=CC(=O)O1` (stereo partly specified): the Potency is 827 nM (active).
